# Assay results published in PubChem BioAssay (NCATS).
# Where “and” joins values, the source holds several entries; their conditions need not be identical. Identical values can stand only once. Records with an inconclusive call do not appear. Calls of active or inactive are those of the source. Unless noted, how the calls were made is not given here.
# Legend:
# [1] = qHTS Assay for Identifying Gametocytocidal Compounds (AID 743244; active means well fitted curve in the direction sought with a large enough effect; an effect the other way counts as inactive or inconclusive; further: potency means the concentration at half of the fitted maximal effect;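 on max response: on the % scale 0 is the no-effect control and ±100 the full control effect; actives lower the fluorescent signal which means gametocytes are killed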); conditions: P. falciparum 3D7 stage III-V gametocytes, alamarBlue, 72 h; max response: stronger effect = lower value
# Method in brief: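 3D7 gametocytes, stages III–V, 20,000/well; cpd 72 h, 37 °C/5% CO2; + alamarBlue 24 h; fluor. Ex 525/Em 598.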
# [2] = qHTS profiling for inhibitors of Plasmodium falciparum (3D7) proliferation (AID 743322);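 further: infected erythrocytes exposed to compound for 72 h before lysis; 100% = DMSO vehicle wells and 0% = 0.29 µM artemisinin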; conditions: P. falciparum 3D7 proliferation; at 28.7 µM (top of the series) unless noted
# Method in brief: (§1)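 Erythrocytes infected with P. falciparum (0.3% parasitemia, 2.5% hematocrit) incubated with compounds 72 h at 37 C, 5% CO2. Lysis with saponin/Triton buffer containing SYBR Green I, overnight at room temperature in the dark; DNA fluorescence (485/535 nm) normalised to 0.29 uM artemisinin and DMSO.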
# [3] = qHTS profiling for inhibitors of Plasmodium falciparum (DD2) proliferation (AID 743323); conditions: lower = more inhibition; at 28.7 µM (top of the series) unless noted
# Method in brief: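 1536-well qHTS; infected RBCs 0.3% parasitemia/2.5% Hct final; cpd 72 h 37 C 5% CO2; lysis buffer + SYBR Green I, o/n RT dark; FI 485/535; norm. to 0.29 uM artemisinin and DMSO, plate-stack corrected.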
# [4] = qHTS profiling for inhibitors of Plasmodium falciparum (HB3) proliferation (AID 743324; active means well fitted curve in the direction sought with a large enough effect; an effect the other way counts as inactive or inconclusive;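 further: 100% = DMSO vehicle wells and 0% = artemisinin-treated control wells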); conditions: Plasmodium falciparum HB3 blood-stage proliferation; at 28.7 µM (top of the series) unless noted
# Method in brief: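 P. falciparum HB3 grown in erythrocytes (0.3% parasitemia, 2.5% hematocrit final) with compound for 72 h at 37 C, 5% CO2. Parasite DNA detected by SYBR Green after saponin/triton lysis overnight; normalized to 0.29 uM artemisinin and DMSO.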
# [5] = qHTS profiling of the MIPE4 collection as inhibitors of Plasmodium falciparum (3D7) proliferation (AID 743344);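 further: scaled between DMSO vehicle wells and 0.29 µM artemisinin as full inhibition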; conditions: P. falciparum 3D7 in erythrocytes, SYBR Green DNA fluorescence, 72 h; at 28.5 µM (top of the series) unless noted
# Method in brief: as §1
# [6] = qHTS profiling of the MIPE4 collection as inhibitors of Plasmodium falciparum (DD2) proliferation (AID 743345); conditions: P. falciparum Dd2 in erythrocytes, SYBR Green DNA, 72 h; at 28.5 µM (top of the series) unless noted
# Method in brief: as §1
# [7] = qHTS profiling of the MIPE4 collection as inhibitors of Plasmodium falciparum (DD2) proliferation (Rep 2) (AID 743346); conditions: P. falciparum Dd2 in erythrocytes, SYBR Green DNA, 72 h; at 28.5 µM (top of the series) unless noted
# Method in brief: as §1
# [8] = qHTS profiling of the MIPE4 collection as inhibitors of Plasmodium falciparum (HB3) proliferation (AID 743347);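 further: plate controls were DMSO vehicle wells for no effect and artemisinin wells for full effect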; conditions: P. falciparum HB3 in erythrocytes, SYBR Green DNA, 72 h; at 28.5 µM (top of the series) unless noted
# Method in brief: as §1
# [9] = target: T1, Hexokinase-4 (Homo sapiens) + Glucokinase regulatory protein (Homo sapiens) (UniProt P35557+Q14397); assay: qHTS assay for inhibitors of recombinant human GCK-GKRP interaction: Diaphorase-coupled assay (AID 743205; active means well fitted curve in the direction sought with a large enough effect; an effect the other way counts as inactive or inconclusive)
# Method in brief: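 Signal derives from resorufin generated by diaphorase, linked to GCK turnover of glucose (5 mM) and ATP (0.4 mM). Enzyme complex was added after a 20-minute compound preincubation and monitored for 30 minutes.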
# [10] = target: T1, Hexokinase-4 (Homo sapiens) + Glucokinase regulatory protein (Homo sapiens); assay: qHTS assay for inhibitors of recombinant human GCK-GKRP interaction: ADP-Glo assay (AID 743206; active means well fitted curve in the direction sought with a large enough effect; an effect the other way counts as inactive or inconclusive;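 further: plate controls were DMSO plus enzyme for no effect and no enzyme for full effect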)
# Method in brief: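 GST-GCK and FLAG-GKRP (15 nM each in the dispensed mix, with 2 uM S6P) react with 0.4 mM ATP and 5 mM glucose (final) in Hepes pH 7.6 for 60 min at room temperature. ADP is measured by ADP-Glo luminescence.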
# [11] = target: T1, Hexokinase-4 (Homo sapiens) + Glucokinase regulatory protein (Homo sapiens); assay: qHTS assay for inhibitors of recombinant human GCK-GKRP interaction: HTRF assay (AID 743207; active means well fitted curve in the direction sought with a large enough effect; an effect the other way counts as inactive or inconclusive;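 further: 0% = DMSO with GCK present and -100% = DMSO wells lacking GCK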)
# Method in brief: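 Titration screening format: recombinant GST-GCK and FLAG-GKRP at 5 nM, S6P at 2 uM, labelled anti-tag antibodies, 60 min at RT, dual-wavelength HTRF readout.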
# T1 sequence (P35557 whole entry, looked up): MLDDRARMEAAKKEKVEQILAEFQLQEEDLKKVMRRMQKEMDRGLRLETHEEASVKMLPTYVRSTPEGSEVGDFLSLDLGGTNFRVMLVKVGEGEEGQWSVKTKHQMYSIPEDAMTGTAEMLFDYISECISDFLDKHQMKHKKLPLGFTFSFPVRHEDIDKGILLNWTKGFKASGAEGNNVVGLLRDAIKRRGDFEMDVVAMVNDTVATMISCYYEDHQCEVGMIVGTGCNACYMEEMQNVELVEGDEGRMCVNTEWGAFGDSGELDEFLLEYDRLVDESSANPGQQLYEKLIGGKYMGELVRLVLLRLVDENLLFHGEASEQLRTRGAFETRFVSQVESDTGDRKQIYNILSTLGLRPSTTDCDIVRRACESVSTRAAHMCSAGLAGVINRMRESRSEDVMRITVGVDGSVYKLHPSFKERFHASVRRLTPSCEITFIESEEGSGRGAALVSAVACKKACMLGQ
# T1 sequence (Q14397 whole entry, looked up): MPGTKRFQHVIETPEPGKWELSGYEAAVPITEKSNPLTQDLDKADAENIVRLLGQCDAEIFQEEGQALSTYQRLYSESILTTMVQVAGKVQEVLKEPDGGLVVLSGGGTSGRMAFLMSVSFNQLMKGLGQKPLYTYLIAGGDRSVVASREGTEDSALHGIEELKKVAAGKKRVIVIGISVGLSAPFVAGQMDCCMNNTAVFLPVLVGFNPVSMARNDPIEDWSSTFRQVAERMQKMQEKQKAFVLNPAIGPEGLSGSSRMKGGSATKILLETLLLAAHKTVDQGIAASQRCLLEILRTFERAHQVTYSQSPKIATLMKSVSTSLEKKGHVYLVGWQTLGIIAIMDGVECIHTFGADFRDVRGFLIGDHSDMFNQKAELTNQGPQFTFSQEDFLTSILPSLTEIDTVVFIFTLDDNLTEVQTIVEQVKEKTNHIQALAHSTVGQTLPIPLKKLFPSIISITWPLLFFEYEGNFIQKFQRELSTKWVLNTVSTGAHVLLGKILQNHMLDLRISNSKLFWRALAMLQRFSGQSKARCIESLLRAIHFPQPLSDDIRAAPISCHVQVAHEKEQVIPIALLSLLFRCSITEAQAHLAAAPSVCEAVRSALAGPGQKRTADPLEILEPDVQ
Structure (SMILES),max response [1],remaining parasite growth % (stronger effect = lower value) [2],"activity, percent of control [3]","remaining proliferation (% of control), lower = more inhibition [4]","parasite growth, % of DMSO control [5]","parasite growth remaining, % of DMSO control (lower = more inhibition) [6]","parasite growth, % of control (lower = inhibition) [7]","growth, % of control [8]",outcome [9],outcome [10],outcome [11],Potency [1]
Cn1cc(-c2ccc3nnc(C(F)(F)c4ccc5ncccc5c4)n3n2)cn1,-4.32% (inactive),40.4%,62.2%,17.3%,24.5%,70.3%,41.1%,35.2%,–,–,–,–
Nc1nc2c(ncn2COCCO)c(=O)[nH]1,17.4% (inactive) and 18.4% (inactive),–,–,–,–,–,124%,99.6%,inactive,inactive,inactive,–
Cc1cc(-c2ccc(CC(=O)Nc3ccc(-c4cccnc4)cc3)cc2)ccn1,17.3% (inactive),75%,88.9%,6.55%,32.3%,95.7%,110%,63.6%,–,–,–,–
CCc1cncnc1N1CCN(Cc2nc3ccc(C(F)(F)F)cc3[nH]2)CC1,8.68% (inactive),24.3%,20.3%,14%,19.6%,33%,27.9%,15.6%,–,–,–,–
N[C@@H]1CONC1=O,2.44% (inactive) and 21.1% (inactive),–,–,–,398%,120%,80.9%,650%,inactive,inactive,inactive,–
CCN(CCCO)CCCOc1ccc2c(Nc3cc(CC(=O)Nc4cccc(F)c4)[nH]n3)ncnc2c1,–,-1.31%,1.34%,0.759%,–,–,–,–,–,–,–,0.743 µM (active)
CC(C)c1onc(-c2c(Cl)cccc2Cl)c1COc1ccc(/C=C/c2cccc(C(=O)O)c2)c(Cl)c1,14.5% (inactive),28.5%,74.9%,71.7%,–,–,–,–,–,–,–,–
COCCNCCCn1c(C(=O)CF)c(-c2ccc(C)cc2)c2c(N)ncnc21,-16.2% (inactive),72.8%,77.9%,35%,39%,85.3%,36.5%,32.4%,–,–,–,–
COc1ccc(-c2oc3cc(OC)ccc3c2C(=O)c2ccc(C#N)cc2)cc1,8.18% (inactive),62.8%,77%,23.4%,23.1%,–,14.8%,16.7%,–,–,–,–
OCCn1cc(-c2cnc3nnn(Cc4ccc5ncccc5c4)c3n2)cn1,–,81.8%,86.8%,64.7%,56.6%,94.4%,56.8%,47.5%,–,–,–,29.6 µM (active)
O=c1[nH]c(-c2ccc(C(F)(F)F)cc2)nc2c1CSCC2,12% (inactive),106%,103%,29.8%,74.2%,–,74.7%,86.7%,–,–,–,–
CCn1c(-c2nonc2N)nc2cnc(Oc3cccc(NC(=O)c4ccc(OCCN5CCOCC5)cc4)c3)cc21,33.1% (inactive),15.3%,20.7%,14.7%,13.1%,–,22.1%,3.64%,–,–,–,–
CS(=O)(=O)c1ccc(C(=O)Nc2ccc(Cl)c(-c3ccccn3)c2)c(Cl)c1,15% (inactive),105%,101%,103%,66.9%,93.4%,97%,92.4%,–,–,–,–
O=C(O)[C@@H](c1ccc(OCc2ccc3ccccc3n2)cc1)C1CCCC1,46.8% (inactive),114%,96.9%,106%,90.1%,–,130%,84.3%,–,–,–,–
CCC(=O)N[C@H]1CC[C@H](C(=O)N(C)c2ccc(-c3nc4ccccc4o3)cc2)C1,65.6% (inactive),58.5%,55.3%,35.8%,28.4%,65.1%,41.7%,33.6%,–,–,–,–
Cc1cc2c(F)c(Oc3ncnn4cc(OC[C@@H](C)O)c(C)c34)ccc2[nH]1,-5% (inactive),101%,101%,75.1%,46.6%,93.1%,54.4%,76.7%,–,–,–,–

Structure (SMILES),max response [1],remaining parasite growth % (stronger effect = lower value) [2],"activity, percent of control [3]","remaining proliferation (% of control), lower = more inhibition [4]","parasite growth, % of DMSO control [5]","parasite growth remaining, % of DMSO control (lower = more inhibition) [6]","parasite growth, % of control (lower = inhibition) [7]","growth, % of control [8]",outcome [9],outcome [10],outcome [11],Potency [1]
C[C@]1(c2nc3c(C(N)=O)cccc3[nH]2)CCCN1,20.1% (inactive),93.1%,87.4%,94%,88.7%,–,85.5%,88.5%,–,–,–,–
C[C@H](NC(=O)Cc1cc(F)cc(F)c1)C(=O)N[C@@H]1C(=O)N(C)c2ccccc2-c2ccccc21,-14.2% (inactive),7.69%,7.48%,6.09%,10.3%,12.1%,12.3%,3.07%,–,–,–,–
C[C@]12CC[C@H](O)CC1=CC[C@@H]1[C@H]2CC[C@]2(C)C(c3cccnc3)=CC[C@H]12,-8.9% (inactive),-0.476%,1.24%,24.9%,7.02% [at 9.64 µM],–,24.8% [at 9.64 µM],9.4% [at 9.64 µM],–,–,–,–
Cc1ccccc1C(C(=O)NC1CCCC1)N(C(=O)Cn1cnc2ccccc21)c1cccc(F)c1 (centres undefined),-12.2% (inactive),45.1%,58.9%,34.4%,72.9%,65.6%,38%,97.9%,–,–,–,–
Cc1cc(-c2nnc3n2CCCCC3)c(C)n1-c1ccc(F)cc1,–,7.99%,9.31%,0.91%,–,–,–,–,–,–,–,18.7 µM (active)
CC[C@H](Nc1ncnc2nc[nH]c12)c1nc2cccc(F)c2c(=O)n1-c1ccccc1,14.6% (inactive),–,–,–,–,–,–,–,–,–,–,–
Cc1ccc2c(c1)C(=O)[C@@]1(O)CCN(c3ccccc3)C1=N2,-1.35% (inactive),104%,112%,36.1%,–,–,–,–,–,–,–,–
CNCc1ccc(-c2[nH]c3cc(F)cc4c3c2CCNC4=O)cc1,–,28.7%,77.5%,54%,47.4%,85%,51.1%,18.7%,–,–,–,29.6 µM (active)
Cn1cnc2c(F)c(Nc3ccc(Br)cc3Cl)c(C(=O)NOCCO)cc21,17.6% (inactive),91.2%,90.2%,94.6%,58.2%,95.9%,57.1%,97.3%,–,–,–,–
COc1cc(Nc2ncc3c(n2)-c2ccc(Cl)cc2C(c2c(F)cccc2OC)=NC3)ccc1C(=O)O,-8.12% (inactive),89.5%,78.1%,61.2%,24.7%,69.6%,39.4%,30.2%,–,–,–,–
Cc1c(CCOc2ccc(C(=O)O)cc2)c2cc(Cl)ccc2n1C(c1ccccc1)c1ccccc1,6.58% (inactive),84.7%,81.3%,23.4%,30.6%,–,41.9%,63.5%,–,–,–,–
CCOc1cc(C=C2C(=O)N(c3ccccc3)N=C2C)cc(Cl)c1OCC(=O)OC,28.7% (inactive),88.1%,92.3%,102%,102%,–,106%,98.7%,–,–,–,–
COc1ccc(-c2c(-c3ccc(O)cc3O)n[nH]c2C)cc1,3.95% (inactive),–,5.32%,0.491%,47% [at 57.5 µM],61.8% [at 57.5 µM],45.5% [at 57.5 µM],106% [at 57.5 µM],–,–,–,–
O=C(C=Cc1ccc(/C=C/C(=O)Nc2ccc(C3=NCCN3)cc2)cc1)Nc1ccc(C2=NCCN2)cc1,6.08% (inactive),–,27.3%,10.9%,25.9%,39%,40.5%,54.9%,–,–,–,–
Cc1csc(NC(=O)c2sc3nc4c(c(C(F)(F)F)c3c2N)CCC4)n1,13.6% (inactive),–,101%,87.9%,44.6%,90.9%,62.4%,78.3%,–,–,–,–
CCC(C)(C)C(=O)O[C@H]1C[C@@H](C)C=C2C=C[C@H](C)[C@H](CC[C@@H]3C[C@@H](O)CC(=O)O3)[C@H]21,5.81% (inactive),116% [at 9.63 µM],96.4% [at 9.63 µM],86.8% [at 9.63 µM],–,42%,13.8%,3.36%,–,–,–,–
